Source: PubChem (several laboratories)
Sampled rows, rich in hits. Any-hit rate of the full collection: about 11%.
Autophagy mod – autophagy modulation, high-content screen | MEF GFP-LC3 puncta imaging; test concentration mostly 10 µM | calls only at 10 µM (by protocol) | 0.98% of 190,000 active;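 active = percentage of spot-positive cells more than 3 SD above its plate mean, without a fluorescence outlier flag or 80% toxicity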;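 note: spot-positive cell cutoff set from DMSO-treated cells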
WT yeast gro inh – growth inhibition of WT yeast, mitochondrial fusion screen | inhibition, % at 10 µM | mitochondrial fusion phenotypic screen, WT strain | 2.1% of 190,000 active | AID 1362; in the data active = inhibition above about 58%; tested in S. cerevisiae
Insulin prom up – MIN6 insulin promoter up-regulation; z-score at 5 µM; 0.3% of 190,000 active; MIN6 insulin promoter-GFP reporter, high-content imaging; hits give high values; AID 1625;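 active = z-score above 3 at 5 µM with at least 500 cells counted in the well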
INS promoter inh – TRM-6 insulin promoter activity inhibition; AID 1273; inhibition, % at 2 µM; TRM-6 cells (human fetal islet line), insulin promoter-eGFP reporter, imaging; reporter expression induced with tamoxifen; 0.9% of 130,000 active;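 active = inhibition above the mean plus 3 SD, with well images judged a real hit on visual review, cut at about 60% in these data, passing the limit was not always enough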
Lmaj promast – inhibitors of Leishmania major promastigote growth. Leishmania major promastigotes, resazurin fluorescence viability. inhibition, % at 10 µM. 9% of 200,000 active; in the data active = inhibition above about 50%;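 note: promastigotes grown with compound for 44 hours at 28 °C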
The depositor's hits bear a star; i = inactive; u = inconclusive; x = no result given; + = active, no number.

SMILES | Autophagy mod | WT yeast gro inh | Insulin prom up | INS promoter inh | Lmaj promast
Cc1noc(C)c1COC(=O)Cc1ccc(Cl)c(Cl)c1 | i | 41 | -0.47 | 8 | -4
CCOc1ccccc1OCCOc1ccc(F)cc1 | i | -4 | -0.25 | x | -2
CC(=O)Nc1cccc(-c2csc(Nc3ccc(C)cn3)n2)c1 | i | 27 | -0.73 | x | 28
COc1ccc2c(c1)CCC(C)N2S(=O)(=O)c1ccc(C2CNC(=O)C2)cc1 (stereo not drawn) | i | 3 | -0.18 | -68 | 95*
COc1ccc(CN2CCc3ccccc3C2)c(OC)c1OC | i | 3 | x | -44 | 8
Cc1c(Cl)cccc1-n1c(SCC(=O)N2CCC(C(=O)O)CC2)nnc1-c1ccncc1 | i | -7 | 0.62 | 53 | -3
Cc1ccc(Nc2nc(Cl)c(C=O)s2)cc1Cl | i | 32 | x | x | 24
CC1=C/C(=N\NC(=S)NCCc2ccccc2)CC(C)(C)C1 | i | 70* | -0.59 | 11 | 9
C/C(=N/Oc1nc(C)cc(C)n1)c1ccc(F)cc1 | i | 48 | 1.2 | -34 | -5
COC(=O)/C=C1/S/C(=N/N=C/c2ccc(N(C)C)cc2)NC1=O | i | 2 | 0.07 | x | -3
CS(=O)(=O)Cc1nc2ccccc2oc1=O | i | 20 | -0.67 | x | 100*
COc1ccc(-c2ccc(=O)n(CC(=O)N3CCN(c4ccccc4OC)CC3)n2)cc1 | i | 14 | x | x | 92*
CC1CCN(CCCNC(=O)c2ccc3c(=O)n(Cc4ccc(Cl)cc4)c(=S)[nH]c3c2)CC1 | + | 19 | 0.81 | 0 | 100*
CCOc1ccccc1NC(=O)c1cccc(NC(=O)c2ccco2)c1 | + | 12 | -0.89 | -13 | 100*
CCNC(=O)C1CCCN(c2nc(C)cc(C)n2)C1 (stereo not drawn) | i | -7 | x | 18 | -6
CC(=O)NC1CC2CCCC(C1)N2CC(=O)N1CCCc2ccccc21 (stereo not drawn) | i | 21 | x | 38 | -1
COc1cccc(OCCOCCN(C)CCO)c1 | i | -13 | u | x | -2
O=C(Nc1ccc(C2CCCCC2)cc1)C1CCCN(c2ncccn2)C1 (stereo not drawn) | x | x | 3.8* | x | x
C=CCOc1ccc(C2C(C#N)=C(N)N(Nc3ccccc3)C3=C2C(=O)CCC3)cc1OC (stereo not drawn) | i | -23 | 0.56 | x | 96*
O=C(O)c1ccc(N2CCCCS2(=O)=O)cc1 | i | -9 | -0.29 | 35 | -7
CC(=O)c1ccc(NC(=O)c2ccc(S(=O)(=O)N3CCCC3)cc2)cc1 | i | -28 | -0.13 | -1 | 98*
O=C(/C=C/c1ccc2c(c1)OCCO2)c1ccccc1 | x | x | 0.5 | x | x
Cc1cc(C)c2c(=O)[nH]c(SCC(=O)c3ccc(C)c(C)c3)nc2n1 | i | 9 | 0.66 | -9 | -7
O=C(Nc1cnn(Cc2ccc(F)cc2)c1)c1cc(-c2ccco2)on1 | i | 36 | -0.52 | x | 69*
Cc1cc(C)c(C)c(OCCCOc2cccc3cccnc23)c1 | i | 89* | 0 | -19 | 25
SMILES | Autophagy mod | WT yeast gro inh | Insulin prom up | INS promoter inh | Lmaj promast
Cc1ccc(C(=O)NCCCn2ccnc2)cc1[N+](=O)[O-] | i | -10 | 5.5* | 33 | 11
COCCNC(=O)CN1CCN(Cc2cccc(Cl)c2)C1=O | x | -6 | -0.67 | x | -8
Cc1[nH]c2ccccc2c1/C=N/Nc1ccc([N+](=O)[O-])cc1 | + | 52 | x | x | 35
Fc1ccccc1-c1nc(N2CCCCC2)c2ccccc2n1 | i | 14 | 0.28 | x | 35
COc1ccc(-n2cc(-c3ccccc3)c3c(NN4CCOCC4)ncnc32)cc1 | i | 2 | -0.52 | 14 | 39
CSCC(=O)N1CCCC(CO)(Cc2ccccc2C)C1 (stereo not drawn) | i | -1 | -0.05 | x | -5
COc1ccc(-c2[nH]c(-c3ccc(C)cc3)nc2SCC(=O)Nc2nccs2)cc1 | i | 18 | -0.31 | 29 | 23
COc1ccccc1NS(=O)(=O)c1cccc(NC(=O)Cc2cccs2)c1 | i | -21 | 0.04 | -15 | 98*
CCOc1ccc2[nH]c(=O)c(C(c3nnnn3C3CCCCC3)N3CCN(C)CC3)cc2c1 (stereo not drawn) | + | 20 | 0.2 | -6 | -5
COc1ccc(N2CCN(C(=O)C(C)(C)Oc3ccc(Cl)cc3)CC2)cc1 | x | 43 | 2.2 | x | 98*
CCCOc1ccc(-c2nc[nH]c2[N+](=O)[O-])cc1 | i | 1 | -0.26 | -82 | 19
O=[N+]([O-])c1cccc(Cl)c1CSc1ccccn1 | i | 7 | 0.37 | x | 10
N#CCc1nn(-c2ccccc2)c(N)c1C#N | i | 3 | 0.54 | -4 | -4
